Measured values reported in PubChem BioAssay (EPA / NIEHS).
“And” between values parts separate entries of the source, which are not always exact repeats. Equal entries are not always repeated. Records with an inconclusive call do not appear. The source made the active and inactive calls. The calls were made as follows, unless noted: active = hit-call score of the fitted dose curve at least 0.9, where 1 is the maximum; inconclusive = response in the unintended direction; inactive = score below 0.9.

Key:
[1] = biological target: human CYP2B6, CYP2B6 (gene 1555) (UniProt P20813); assay: NVS_ADME_hCYP2B6: NovaScreen (NVS) CYP450-related Enzyme Activity (ADME) Assay for human CYP2B6 (AID 2283101)
How it was run: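 Compounds were first screened in duplicate at 10 uM against recombinant enzyme, with the fluorescent product measured after 1 hour. Active compounds were retested over a concentration series. Loss of fluorescence versus acetonitrile control was scored as reduced enzyme activity.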

[2] = biological target: human CYP1A2, CYP1A2 (gene 1544) (UniProt P05177); assay: NVS_ADME_hCYP1A2: NovaScreen (NVS) CYP450-related Enzyme Activity (ADME) Assay for human CYP1A2 (AID 2283102);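 as to AC50: potency for inhibition since loss of fluorescence marks reduced CYP1A2 activity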
How it was run: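 Fluorescence-intensity enzyme activity read-out, taken 0.5 h post-dosing, using insect-cell-derived recombinant CYP1A2 and specific fluorescent substrate. Acetonitrile served as negative control/baseline. Single-concentration duplicate screen at 10 uM, then concentration-response follow-up.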

[3] = biological target: Cytochrome P450 2C18 (Homo sapiens) (UniProt P33260); assay: NVS_ADME_hCYP2C18: NovaScreen (NVS) CYP450-related Enzyme Activity (ADME) Assay for human CYP2C18 (AID 2283103; active = hit-call score of the fitted dose curve at least 0.9, where 1 is the maximum; inactive = score below 0.9)
How it was run: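 Enzyme activity measured by fluorescence 0.5 h after compound addition, using recombinant CYP2C18 and a specific substrate. Actives from duplicate 10 uM screening were retested in concentration series (top 20 uM); acetonitrile served as negative baseline.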

[4] = biological target: human CYP2C9, CYP2C9 (gene 1559) (UniProt P11712); assay: NVS_ADME_hCYP2C9: NovaScreen (NVS) CYP450-related Enzyme Activity (ADME) Assay for human CYP2C9 (AID 2283108)
How it was run: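 Cell-free assay of recombinant human CYP2C9 produced in Sf9 cells, with enzyme activity read by fluorescence intensity 0.75 h after compound addition. Loss of signal versus an acetonitrile negative control indicates inhibition. Primary screen used 10 uM in duplicate; actives were retested in concentration series.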

[5] = biological target: Cytochrome P450 2C19 (Homo sapiens) (UniProt P33261); assay: NVS_ADME_hCYP2C19: NovaScreen (NVS) CYP450-related Enzyme Activity (ADME) Assay for human CYP2C19 (AID 2283113);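 as to AC50: potency for inhibition seen as loss of fluorescent signal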
How it was run: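 Recombinant insect-cell-expressed enzyme, fluorescent substrate, 1 h after chemical addition, fluorescence intensity. Baseline = acetonitrile vehicle; activity scored as signal loss. Primary HTS single concentration 10 uM, duplicate; actives retested in concentration series.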

[6] = biological target: rat CYP1A2, Cyp1a2 (gene 24297) (UniProt P04799); assay: NVS_ADME_rCYP1A2: NovaScreen (NVS) CYP450-related Enzyme Activity (ADME) Assay for rat CYP1A2 (AID 2283115)
How it was run: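 Primary testing ran in duplicate at 10 uM, with actives re-tested across concentration series. Fluorescence intensity from substrate turnover by recombinant protein, measured 1 hour post-dosing, with signal loss scored against acetonitrile vehicle.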

rat CYP2C6, gene 293989 = assay: NVS_ADME_rCYP2C6: NovaScreen (NVS) CYP450-related Enzyme Activity (ADME) Assay for rat CYP2C6 (AID 2283120)
How it was run: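 Compounds first tested in duplicate at 10 uM, hits (e.g. 30% inhibition) re-run in singleton dose series to a 20 uM top concentration. Enzyme activity of recombinant rat CYP2C6 measured via fluorescent substrate turnover after 1 h; acetonitrile baseline.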

[7] = biological target: rat CYP2C13, Cyp2c13 (gene 171521) (UniProt P20814); assay: NVS_ADME_rCYP2C13: NovaScreen (NVS) CYP450-related Enzyme Activity (ADME) Assay for rat CYP2C13 (AID 2283121)
How it was run: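 Inhibition is read as decreased fluorescent product formation, referenced to acetonitrile vehicle. Cell-free recombinant rat Cyp2c13 reaction ran 0.75 hour; compounds first at 10 uM in duplicate, then concentration series for actives.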

rat CYP3A1, gene 25642 = assay: NVS_ADME_rCYP3A1: NovaScreen (NVS) CYP450-related Enzyme Activity (ADME) Assay for rat CYP3A1 (AID 2283126)
How it was run: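 Compounds went first at 10 uM duplicate, then to series with 20 uM maximum. Fluorescence from substrate turnover by the recombinant enzyme was measured 0.5 h post-dosing, inhibition scored against acetonitrile vehicle.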

[8] = biological target: rat CYP3A2, Cyp3a2 (gene 266682) (UniProt P05183); assay: NVS_ADME_rCYP3A2: NovaScreen (NVS) CYP450-related Enzyme Activity (ADME) Assay for rat CYP3A2 (AID 2283128)
How it was run: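 Fluorescence readout of extracted rat CYP3A2 activity 0.5 h post-dose, acetonitrile as negative control. Single-point testing in duplicate at 10 uM, followed by concentration series to a 20 uM maximum for actives.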

[9] = biological target: human Acetylcholinesterase (AChE), ACHE (gene 43) (UniProt P22303); assay: NVS_ENZ_hAChE: NovaScreen (NVS) Enzymatic Assay for human Acetylcholinesterase (AChE) (AID 2283129)
How it was run: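 Actives from a duplicate single-point screen (25 uM) were followed up in concentration series. Enzyme activity read by absorbance (colorimetric) 0.33 hour after dosing, cell-free, normalized to DMSO, with loss of signal scored.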

[10] = biological target: Cytochrome P450 3A4 (Homo sapiens) (UniProt P08684); assay: NVS_ADME_hCYP3A4: NovaScreen (NVS) CYP450-related Enzyme Activity (ADME) Assay for human CYP3A4 (AID 2283110)
How it was run: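 Activity is derived from decreased fluorescence intensity relative to acetonitrile, measured 0.33 hour after dosing insect-cell-expressed CYP3A4 in a cell-free format. Screening used 10 uM in duplicate before concentration-response follow-up.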

[11] = biological target: rat CYP2C12, Cyp2c12 (gene 25011) (UniProt P11510); assay: NVS_ADME_rCYP2C12: NovaScreen (NVS) CYP450-related Enzyme Activity (ADME) Assay for rat CYP2C12 (AID 2283119)
How it was run: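 Fluorescent-substrate turnover by recombinant rat CYP2C12, measured at 0.5 h, normalized to acetonitrile vehicle. Chemicals screened first at a single 10 uM concentration in duplicate, with concentration series for actives.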

[12] = biological target: human CYP2D6, CYP2D6 (gene 1565) (UniProt P10635); assay: NVS_ADME_hCYP2D6: NovaScreen (NVS) CYP450-related Enzyme Activity (ADME) Assay for human CYP2D6 (AID 2283107)
How it was run: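 Fluorescence intensity read 1 h post-dosing; insect-cell-expressed recombinant protein with fluorogenic substrate, no cells. Activity is scored as signal loss relative to acetonitrile baseline, first at a single 10 uM concentration in duplicate, then as concentration series for confirmed actives.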

[13] = biological target: human AMP-activated Protein Kinase, alpha 1 (AMPKa1), PRKAA1 (gene 5562) (UniProt Q13131); assay: NVS_ENZ_hAMPKa1: NovaScreen (NVS) Enzymatic Assay for human AMP-activated Protein Kinase, alpha 1 (AMPKa1) (AID 2283130)
How it was run: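 Compounds were screened in duplicate at 25 uM, and those reaching ~30% inhibition were titrated up to 50 uM. The enzyme was recombinant human AMPKα1, and kinase turnover was read by fluorescence/mobility shift 1 h post-dosing as loss of signal versus DMSO.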

[14] = biological target: rat CYP2D1, Cyp2d1 (gene 266684) (UniProt P10633); assay: NVS_ADME_rCYP2D1: NovaScreen (NVS) CYP450-related Enzyme Activity (ADME) Assay for rat CYP2D1 (AID 2283122)
How it was run: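 Rat CYP2D1 enzyme activity measured by fluorescence intensity in a cell-free format, 0.75 h post-dosing, acetonitrile as negative control. Screening at 10 uM in duplicate, with actives followed in concentration series up to 20 uM.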

[15] = biological target: human CYP2C8, CYP2C8 (gene 1558) (UniProt P10632); assay: NVS_ADME_hCYP2C8: NovaScreen (NVS) CYP450-related Enzyme Activity (ADME) Assay for human CYP2C8 (AID 2283104; active = hit-call score of the fitted dose curve at least 0.9, where 1 is the maximum; inactive = score below 0.9)
How it was run: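 Fluorescence readout of substrate turnover by recombinant CYP2C8 after 0.5 h, baseline acetonitrile. Single-concentration duplicate screen at 10 uM preceded singleton concentration series (max 20 uM) for compounds passing the inhibition threshold.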

[16] = biological target: human CYP2J2, CYP2J2 (gene 1573) (UniProt P51589); assay: NVS_ADME_hCYP2J2: NovaScreen (NVS) CYP450-related Enzyme Activity (ADME) Assay for human CYP2J2 (AID 2283106)
How it was run: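 Chemicals were first tested at 10 uM in duplicate, and hits meeting criteria such as 30% inhibition were run in singleton concentration series with a 20 uM top concentration. Enzyme activity of recombinant CYP2J2 was measured by fluorescence after 1 h, relative to acetonitrile.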

rat CYP2C13, Cyp2c13 (gene 171521), sequence (P20814 whole entry, looked up): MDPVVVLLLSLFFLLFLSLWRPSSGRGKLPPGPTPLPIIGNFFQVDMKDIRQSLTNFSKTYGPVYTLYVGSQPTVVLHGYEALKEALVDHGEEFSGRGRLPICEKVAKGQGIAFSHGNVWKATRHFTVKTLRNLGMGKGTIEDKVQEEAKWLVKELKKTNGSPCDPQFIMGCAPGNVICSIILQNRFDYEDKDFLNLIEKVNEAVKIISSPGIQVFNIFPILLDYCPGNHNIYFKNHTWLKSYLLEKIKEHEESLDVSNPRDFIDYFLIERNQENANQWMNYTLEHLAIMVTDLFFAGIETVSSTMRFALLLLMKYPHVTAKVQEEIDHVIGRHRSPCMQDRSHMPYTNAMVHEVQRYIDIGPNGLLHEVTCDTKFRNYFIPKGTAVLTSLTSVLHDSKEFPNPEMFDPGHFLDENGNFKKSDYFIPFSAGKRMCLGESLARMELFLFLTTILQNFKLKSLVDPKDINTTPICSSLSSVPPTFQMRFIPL
human Acetylcholinesterase (AChE), ACHE (gene 43), sequence (P22303 whole entry, looked up): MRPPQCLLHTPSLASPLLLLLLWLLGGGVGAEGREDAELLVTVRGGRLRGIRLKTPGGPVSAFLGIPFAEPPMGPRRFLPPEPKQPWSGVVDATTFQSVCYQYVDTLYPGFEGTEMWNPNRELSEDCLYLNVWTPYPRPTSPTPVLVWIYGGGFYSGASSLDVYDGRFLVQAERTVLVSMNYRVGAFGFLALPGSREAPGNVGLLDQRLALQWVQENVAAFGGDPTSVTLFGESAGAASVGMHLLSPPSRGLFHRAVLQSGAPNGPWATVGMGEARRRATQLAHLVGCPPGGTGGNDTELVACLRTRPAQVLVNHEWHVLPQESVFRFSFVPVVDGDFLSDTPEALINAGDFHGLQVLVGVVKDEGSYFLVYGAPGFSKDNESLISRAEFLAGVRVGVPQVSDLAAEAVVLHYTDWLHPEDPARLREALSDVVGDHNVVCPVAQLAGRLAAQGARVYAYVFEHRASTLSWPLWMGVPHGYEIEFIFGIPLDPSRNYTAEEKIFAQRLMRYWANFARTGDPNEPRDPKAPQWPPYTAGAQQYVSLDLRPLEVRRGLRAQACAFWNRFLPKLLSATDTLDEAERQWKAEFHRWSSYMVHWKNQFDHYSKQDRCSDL
human CYP2C9, CYP2C9 (gene 1559), sequence (P11712 whole entry, looked up): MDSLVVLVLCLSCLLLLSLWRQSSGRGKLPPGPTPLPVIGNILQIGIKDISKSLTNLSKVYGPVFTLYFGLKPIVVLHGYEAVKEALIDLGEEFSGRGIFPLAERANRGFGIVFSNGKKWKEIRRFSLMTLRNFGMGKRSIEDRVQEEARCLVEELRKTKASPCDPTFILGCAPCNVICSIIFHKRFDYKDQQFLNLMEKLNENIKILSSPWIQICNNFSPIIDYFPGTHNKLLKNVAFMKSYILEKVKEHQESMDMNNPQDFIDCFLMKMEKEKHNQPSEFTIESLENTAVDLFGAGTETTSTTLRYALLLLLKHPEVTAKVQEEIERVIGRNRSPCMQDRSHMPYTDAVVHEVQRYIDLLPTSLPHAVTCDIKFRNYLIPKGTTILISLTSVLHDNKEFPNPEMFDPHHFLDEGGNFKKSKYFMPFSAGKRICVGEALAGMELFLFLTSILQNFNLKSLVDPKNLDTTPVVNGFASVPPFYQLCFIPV
Cytochrome P450 2C18 (Homo sapiens), sequence (P33260 whole entry, looked up): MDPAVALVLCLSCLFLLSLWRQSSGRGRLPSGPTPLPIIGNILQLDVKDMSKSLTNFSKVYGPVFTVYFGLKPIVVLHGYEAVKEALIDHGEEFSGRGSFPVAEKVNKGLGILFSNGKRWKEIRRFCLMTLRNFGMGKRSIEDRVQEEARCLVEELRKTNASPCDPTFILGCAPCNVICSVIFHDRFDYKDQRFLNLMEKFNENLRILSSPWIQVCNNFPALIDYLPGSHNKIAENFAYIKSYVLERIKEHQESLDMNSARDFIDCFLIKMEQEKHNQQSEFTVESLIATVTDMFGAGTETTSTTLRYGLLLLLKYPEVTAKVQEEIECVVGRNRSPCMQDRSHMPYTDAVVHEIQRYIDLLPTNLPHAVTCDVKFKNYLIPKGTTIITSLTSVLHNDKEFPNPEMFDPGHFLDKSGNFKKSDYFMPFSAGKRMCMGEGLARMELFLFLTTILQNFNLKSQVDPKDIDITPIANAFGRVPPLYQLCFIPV
rat CYP3A2, Cyp3a2 (gene 266682), sequence (P05183 whole entry, looked up): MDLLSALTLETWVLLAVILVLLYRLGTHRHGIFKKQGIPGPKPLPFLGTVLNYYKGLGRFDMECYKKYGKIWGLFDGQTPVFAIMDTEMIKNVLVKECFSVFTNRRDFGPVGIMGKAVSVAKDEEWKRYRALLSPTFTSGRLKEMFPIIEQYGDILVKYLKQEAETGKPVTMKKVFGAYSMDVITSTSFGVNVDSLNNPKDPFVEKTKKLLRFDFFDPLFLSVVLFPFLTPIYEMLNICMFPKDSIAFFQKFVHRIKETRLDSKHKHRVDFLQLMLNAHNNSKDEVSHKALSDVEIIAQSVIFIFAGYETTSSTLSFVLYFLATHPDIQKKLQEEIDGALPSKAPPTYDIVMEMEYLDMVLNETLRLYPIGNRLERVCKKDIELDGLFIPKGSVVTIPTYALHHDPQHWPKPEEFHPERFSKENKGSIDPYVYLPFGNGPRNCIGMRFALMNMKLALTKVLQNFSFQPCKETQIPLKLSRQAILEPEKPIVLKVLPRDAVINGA
human CYP1A2, CYP1A2 (gene 1544), sequence (P05177 whole entry, looked up): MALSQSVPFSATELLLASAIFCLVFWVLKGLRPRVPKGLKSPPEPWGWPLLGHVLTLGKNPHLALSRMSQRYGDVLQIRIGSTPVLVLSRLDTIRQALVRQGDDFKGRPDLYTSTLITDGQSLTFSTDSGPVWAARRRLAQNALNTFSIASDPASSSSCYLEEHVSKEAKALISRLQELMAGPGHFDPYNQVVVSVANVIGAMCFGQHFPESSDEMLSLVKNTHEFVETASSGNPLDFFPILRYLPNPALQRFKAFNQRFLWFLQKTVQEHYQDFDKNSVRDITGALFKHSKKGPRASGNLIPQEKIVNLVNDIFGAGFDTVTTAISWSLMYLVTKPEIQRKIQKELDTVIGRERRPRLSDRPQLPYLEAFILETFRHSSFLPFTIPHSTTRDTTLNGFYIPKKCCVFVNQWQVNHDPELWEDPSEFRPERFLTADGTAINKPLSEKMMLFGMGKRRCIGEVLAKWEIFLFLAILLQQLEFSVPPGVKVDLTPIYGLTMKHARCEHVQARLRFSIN
human CYP2B6, CYP2B6 (gene 1555), sequence (P20813 whole entry, looked up): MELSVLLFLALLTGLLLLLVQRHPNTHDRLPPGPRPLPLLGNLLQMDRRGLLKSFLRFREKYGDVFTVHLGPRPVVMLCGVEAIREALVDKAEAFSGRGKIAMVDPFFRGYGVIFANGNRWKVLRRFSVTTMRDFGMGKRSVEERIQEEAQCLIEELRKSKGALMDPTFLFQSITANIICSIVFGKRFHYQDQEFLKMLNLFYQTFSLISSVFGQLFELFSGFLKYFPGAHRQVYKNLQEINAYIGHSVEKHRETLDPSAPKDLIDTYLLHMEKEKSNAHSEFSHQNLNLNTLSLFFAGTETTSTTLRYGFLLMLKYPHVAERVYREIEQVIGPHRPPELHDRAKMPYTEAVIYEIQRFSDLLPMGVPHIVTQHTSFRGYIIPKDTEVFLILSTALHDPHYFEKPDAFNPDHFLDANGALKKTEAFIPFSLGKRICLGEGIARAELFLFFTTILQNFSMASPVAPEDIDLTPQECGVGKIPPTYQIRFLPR
rat CYP1A2, Cyp1a2 (gene 24297), sequence (P04799 whole entry, looked up): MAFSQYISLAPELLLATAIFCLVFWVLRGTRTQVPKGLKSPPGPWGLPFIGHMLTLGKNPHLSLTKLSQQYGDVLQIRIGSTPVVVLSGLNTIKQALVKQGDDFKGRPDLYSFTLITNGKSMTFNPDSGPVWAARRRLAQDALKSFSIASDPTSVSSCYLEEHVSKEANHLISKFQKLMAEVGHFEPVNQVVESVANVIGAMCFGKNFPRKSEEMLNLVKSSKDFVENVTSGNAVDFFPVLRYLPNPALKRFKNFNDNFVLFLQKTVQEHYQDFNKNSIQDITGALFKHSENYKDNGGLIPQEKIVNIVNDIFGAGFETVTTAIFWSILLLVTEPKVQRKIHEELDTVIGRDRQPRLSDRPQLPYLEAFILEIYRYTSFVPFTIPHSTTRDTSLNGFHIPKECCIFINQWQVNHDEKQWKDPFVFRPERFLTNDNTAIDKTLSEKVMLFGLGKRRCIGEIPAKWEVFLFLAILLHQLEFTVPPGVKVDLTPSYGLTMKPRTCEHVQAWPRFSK
rat CYP2D1, Cyp2d1 (gene 266684), sequence (P10633 whole entry, looked up): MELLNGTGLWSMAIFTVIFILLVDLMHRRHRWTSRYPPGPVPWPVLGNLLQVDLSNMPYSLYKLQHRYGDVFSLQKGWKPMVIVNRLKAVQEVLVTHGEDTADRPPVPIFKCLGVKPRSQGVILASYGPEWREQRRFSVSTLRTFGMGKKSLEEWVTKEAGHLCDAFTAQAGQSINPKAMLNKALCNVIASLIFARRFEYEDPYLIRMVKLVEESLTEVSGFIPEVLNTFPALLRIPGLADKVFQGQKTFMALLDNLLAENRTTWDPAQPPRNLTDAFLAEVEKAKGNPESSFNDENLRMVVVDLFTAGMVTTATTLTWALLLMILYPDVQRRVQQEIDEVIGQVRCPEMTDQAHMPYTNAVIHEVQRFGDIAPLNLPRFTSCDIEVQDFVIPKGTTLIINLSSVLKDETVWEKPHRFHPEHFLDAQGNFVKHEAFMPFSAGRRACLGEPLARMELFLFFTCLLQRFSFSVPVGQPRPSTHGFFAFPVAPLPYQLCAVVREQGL

Structure (SMILES): CCCSP(=O)(OCC)Oc1ccc(Br)cc1Cl (stereo not drawn)
- AC50 [1]: 11.3 µM (active)
- AC50 [2]: 5.19 µM (active)
- AC50 [3]: 3.45 µM (active)
- AC50 [4]: 7.09 µM (active)
- AC50 [5]: 10 µM (active)
- outcome [6]: inactive
- AC50 (rat CYP2C6, gene 293989): 8.28 µM (active)
- AC50 [7]: 9.49 µM (active)
- AC50 (rat CYP3A1, gene 25642): 9.45 µM (active)
- AC50 [8]: 7.4 µM (active)
- AC50 [9]: 7.93 µM (active)

Structure (SMILES): CC(C1CC1)C(O)(Cn1cncn1)c1ccc(Cl)cc1 (stereo not drawn)
- AC50 [1]: 6.32 µM (active)
- AC50 [3]: 3.26 µM (active)
- AC50 [4]: 54.7 nM (active) and 47.4 nM (active)
- AC50 [10]: 4.56 µM (active)
- AC50 [5]: 0.111 µM (active)
- AC50 [11]: 3.71 µM (active)
- AC50 [7]: 0.0755 µM (active)
- AC50 (rat CYP3A1, gene 25642): 0.384 µM (active)
- AC50 [8]: 0.771 µM (active)

Structure (SMILES): Nc1c(Cl)cc([N+](=O)[O-])cc1Cl
- AC50 [1]: 3.48 µM (active)
- AC50 [2]: 2.28 µM (active)
- outcome [12]: inactive
- outcome [5]: inactive

Structure (SMILES): CC[C@H](C)[C@H]1O[C@]2(C=C[C@@H]1C)C[C@@H]1C[C@@H](C/C=C(\C)[C@@H](O[C@H]3C[C@H](OC)[C@@H](O[C@H]4C[C@H](OC)[C@@H](NC)[C@H](C)O4)[C@H](C)O3)[C@@H](C)/C=C/C=C3\CO[C@@H]4[C@H](O)C(C)=C[C@@H](C(=O)O1)[C@]34O)O2
- AC50 [1]: 8.42 µM (active)
- AC50 [3]: 5.39 µM (active)
- AC50 [5]: 10 µM (active)
- AC50 [7]: 6.31 µM (active)
- AC50 (rat CYP3A1, gene 25642): 7.04 µM (active)
- AC50 [8]: 8.11 µM (active)
- AC50 [13]: 14.6 µM (active)

Structure (SMILES): CCC(=O)Nc1ccc(Cl)c(Cl)c1
- AC50 [2]: 2.03 µM (active)
- outcome [6]: inactive
- AC50 [7]: 5.42 µM (active)
- AC50 [14]: 5.39 µM (active)
- AC50 (rat CYP3A1, gene 25642): 4.74 µM (active)
- outcome [9]: inactive

Structure (SMILES): CN(C)C(=O)Nc1cccc(C(F)(F)F)c1
- AC50 [2]: 5.3 µM (active)

Structure (SMILES): CCOC(=O)CC(SP(=O)(OC)OC)C(=O)OCC (stereo not drawn)
- AC50 [1]: 2.49 µM (active)
- outcome [2]: inactive
- outcome [3]: inactive
- outcome [15]: inactive
- AC50 [4]: 1.98 µM (active)
- outcome [10]: inactive
- AC50 [5]: 9.39 µM (active)
- AC50 (rat CYP2C6, gene 293989): 5.32 µM (active)
- outcome [7]: inactive
- outcome (rat CYP3A1, gene 25642): inactive
- outcome [8]: inactive
- outcome [9]: inactive

Structure (SMILES): CCOP(=S)(OCC)Oc1ccc([N+](=O)[O-])cc1
- AC50 [1]: 0.99 µM (active)
- AC50 [2]: 2.2 µM (active)
- AC50 [3]: 1.95 µM (active)
- AC50 [16]: 0.609 µM (active)
- outcome [12]: inactive
- AC50 [4]: 2.62 µM (active)
- AC50 [5]: 0.21 µM (active)
- AC50 [11]: 6.18 µM (active)
- AC50 (rat CYP2C6, gene 293989): 0.108 µM (active)
- AC50 [7]: 10 µM (active)
- AC50 [14]: 10 µM (active)
- AC50 (rat CYP3A1, gene 25642): 6.9 µM (active)
- AC50 [8]: 2.86 µM (active)
